The results in this text go back to PubChem BioAssay.

The target of assay [1] is Albumin (Bos taurus) (UniProt P02769). The assay is described as follows: bovine serum albumin binders on microarray, profiling panel, artefact control for SMM control protein annotation, biochemical, small-molecule microarray, Alexa647 label, 635/667 nm fluorescence (AID 1118).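 Note: score merges 667 nm emission intensity and signal-to-noise per printed compound spot.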 The note with it: BSA-A647 binding, fluorescence 635 nm, higher = more signal.
Assay [2] can be described thus: small-molecule microarray binders of probe aXIP, primary screen, biochemical, NeuroSMM set, 635/667 nm fluorescence (AID 1119).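 Note: probe is the protein aXip251-270 applied at 1 µg/mL to compound-printed slides; binding of probe to printed compounds measured as 667 nm fluorescence plus signal to noise.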 The note with it: higher = more signal, called active from +8 up or from −8 down unless noted.
The nature of assay [3]: small-molecule binders of probe aNOTCH3, primary screen, biochemical, small-molecule microarray, 635/667 nm fluorescence (AID 1120).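 Note: probe is a biotin-tagged antibody raised against NOTCH3 rather than NOTCH3 protein; score merges spot fluorescence near 667 nm with spot signal to noise.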 Particulars: higher = more signal; small-molecule microarray, probe aNOTCH3, fluorescence unless noted.
Assay [4] can be described thus: small-molecule binders of probe aNOTCH2, primary screen, biochemical, small-molecule microarray, 635/667 nm fluorescence (AID 1121).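 Note: score merges feature fluorescence read at 667 nm with its signal to noise.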 The note with it: higher = more signal; small-molecule microarray, probe aNOTCH2, fluorescence unless noted.
Assay [5] addresses Carbonic anhydrase 2 (Homo sapiens) (UniProt P00918). The assay is described as follows: CAII small-molecule binders, profiling panel, biochemical, small-molecule microarray, Alexa647-labelled CAII (AID 1122). Particulars: CAII-A647 binding fluorescence, higher = more signal.
The nature of assay [6]: COS7 lysate on small-molecule microarray, probe aHis, 635 nm (AID 1123).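 Note: z-score combines 667nm fluorescence intensity with signal-to-noise per printed compound spot.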 Particulars: higher = more signal; small-molecule microarray, COS7 cell lysate, probe aHis, fluorescence unless noted.
A short description of assay [7]: compound binding in COS7 lysate, probe aLAP1, primary screen, cell lysate, small-molecule microarray (AID 1124).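 Note: lysate comes from COS7 cells expressing LAP1 and is applied at 0.3 µg/mL; score merges spot fluorescence near 667 nm with signal-to-noise over triplicate slides.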 Particulars: higher = more signal; small-molecule microarray, COS7 cell lysate, probe aLAP1, fluorescence unless noted.
In assay [8] the test system is Sam68 (KHDRBS1). The assay is described as follows: Sam68 small-molecule binders, primary screen, biochemical, small-molecule microarray, 635 nm fluorescence (AID 1125).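 Note: score merges 667 nm channel intensity with signal to noise over triplicate slides.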 The note with it: small-molecule microarray binding, higher = more signal.
In assay [9] the test system is Chordin-like protein 2 (CHRDL2). The assay is described as follows: CHRDL2 small-molecule binders, primary screen, biochemical, small-molecule microarray, 635 nm fluorescence (AID 1126).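 Note: printed compound slides probed with Chrdl2 protein at 4 µg/mL for 1 h at 4 C; score merges 667 nm emission intensity with signal to noise over three replicate slides.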 The note with it: small-molecule microarray binding, fluorescence 635 nm; higher = more signal.
Assay [10] addresses Concanavalin-A (Canavalia ensiformis) (UniProt P02866). The assay is described as follows: ConA small-molecule binders, primary screen, artefact control for SMM control protein annotation, biochemical, small-molecule microarray, Alexa647 label, 635 nm (AID 1127).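 Note: z combines 667 nm emission intensity with signal-to-noise across three replicate slides.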 Particulars: ConA-A647 binding fluorescence, higher = more signal.
The nature of assay [11]: anti-His antibody binders, primary screen, artefact control for SMM control protein annotation, biochemical, small-molecule microarray, 635 nm fluorescence (AID 1128).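 Note: score merges feature fluorescence with signal-to-noise for each printed compound spot.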 Particulars: anti-His Alexa647 antibody binding, higher = more signal.
For assay [12], the system named is Human papillomavirus type 1a E7 protein (residues 1-88). The assay is described as follows: HPV1a E7 small-molecule binders, primary screen, biochemical, small-molecule microarray, residues 1-88, 635 nm (AID 1129). The note with it: small-molecule microarray binding, fluorescence 635 nm; higher = more signal.
Assay [13] addresses Focal adhesion kinase 1 (Homo sapiens) (UniProt Q05397). The assay is described as follows: small-molecule microarray binders of FAK, primary screen, biochemical, 635/667 nm fluorescence, BSA, DTT (AID 1130).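 Note: composite of spot emission at 667 nm and signal to noise over triplicate slides.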 The note with it: PTK2 binding, 635 nm fluorescence, higher = more signal.
For assay [14], the system named is Fibrinogen (Alexa647-labelled). The assay is described as follows: fibrinogen binders on compound microarrays, profiling panel, artefact control for SMM control-protein annotation, biochemical, small-molecule microarray, 635/667 nm fluorescence (AID 1131).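 Note: z-score merges 667 nm fluorescence with per-spot signal-to-noise over triplicate slides.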 The note with it: fibrinogen-A647 binding fluorescence, higher = more signal.
Assay [15] deals with Follistatin (Homo sapiens) (UniProt P19883). The assay is described as follows: follistatin binders on small-molecule microarrays, primary screen, biochemical, small-molecule microarray, 635/667 nm fluorescence (AID 1132). Particulars: FST binding, 635 nm fluorescence, higher = more signal.
For assay [16], the target named is Fibroblast growth factor 2 (Homo sapiens) (UniProt P09038). The assay is described as follows: FGF2 binders on small-molecule microarrays, primary screen, biochemical, small-molecule microarray, 635/667 nm fluorescence (AID 1133). Particulars: small-molecule microarray binding, FGF2, fluorescence 635/667; higher = more signal.
Assay [17] can be described thus: mitochondrial membrane potential change in A549 cells, profiling panel, cell-based, JC-1 fluorescence, basal, 24 h, 100 nL (AID 1138).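 Note: A549 lung adenocarcinoma cells under basal conditions with no added stimulus; test concentration not given here.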 Particulars: higher = more signal.
Assay [18] relates to Lefty1. The assay is described as follows: Lefty1 binders on small-molecule microarrays, primary screen, biochemical, small-molecule microarray, 635/667 nm fluorescence (AID 1139). Particulars: small-molecule microarray binding, fluorescence 635/667; higher = more signal.
Assay [19] has as its system wheat germ agglutinin (Triticum aestivum), Alexa647-labelled. The assay is described as follows: wheat germ agglutinin binders on compound microarrays, profiling panel, artefact control for SMM control-protein annotation, biochemical, small-molecule microarray, 635/667 nm fluorescence (AID 1140).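 Note: score merges 667 nm feature emission with signal to noise over triplicate slides.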 The note with it: WGA-A647 binding, 635 nm fluorescence, higher = more signal.

In assay [20] the target is Luciferin 4-monooxygenase (Photinus pyralis) (UniProt P08659). The assay is described as follows: firefly luciferase enzyme inhibitors, primary screen, biochemical, luminescence, purified enzyme, 2006 set (AID 1141).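 Note: cell-free assay with purified firefly luciferase at 100 ng per well in PBS; test concentration not given here.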 Particulars: SteadyGlo luminescence, 30 min; higher = more signal, called active from +8 up or from −8 down unless noted.

Molecules are shown by their SMILES. Values joined by “and” are separate entries in the source; they are usually repeats but may differ in a detail not shown here. Equal values may be shown once. Active and inactive are the calls of the source.

Fibroblast growth factor 2 (Homo sapiens), sequence (P09038 whole entry, looked up): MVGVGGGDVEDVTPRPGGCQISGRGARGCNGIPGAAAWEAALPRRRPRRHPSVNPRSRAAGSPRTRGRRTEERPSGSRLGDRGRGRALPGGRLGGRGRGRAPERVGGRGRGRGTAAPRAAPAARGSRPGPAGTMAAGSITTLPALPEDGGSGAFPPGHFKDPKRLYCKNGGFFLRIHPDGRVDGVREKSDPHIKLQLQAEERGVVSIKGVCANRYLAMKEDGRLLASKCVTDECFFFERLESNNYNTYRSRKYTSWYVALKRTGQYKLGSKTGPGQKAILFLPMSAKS
Follistatin (Homo sapiens), sequence (P19883 whole entry, looked up): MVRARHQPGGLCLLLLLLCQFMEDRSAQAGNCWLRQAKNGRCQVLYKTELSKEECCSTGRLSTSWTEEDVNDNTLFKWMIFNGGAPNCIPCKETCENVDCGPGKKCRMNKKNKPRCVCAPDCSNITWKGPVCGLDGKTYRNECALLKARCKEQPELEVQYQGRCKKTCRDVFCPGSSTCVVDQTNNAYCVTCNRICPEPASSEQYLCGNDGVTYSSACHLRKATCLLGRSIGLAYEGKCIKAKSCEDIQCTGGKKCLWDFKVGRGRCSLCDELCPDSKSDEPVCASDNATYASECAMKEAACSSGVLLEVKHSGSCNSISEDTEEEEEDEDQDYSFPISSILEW
Albumin (Bos taurus), sequence (P02769 whole entry, looked up): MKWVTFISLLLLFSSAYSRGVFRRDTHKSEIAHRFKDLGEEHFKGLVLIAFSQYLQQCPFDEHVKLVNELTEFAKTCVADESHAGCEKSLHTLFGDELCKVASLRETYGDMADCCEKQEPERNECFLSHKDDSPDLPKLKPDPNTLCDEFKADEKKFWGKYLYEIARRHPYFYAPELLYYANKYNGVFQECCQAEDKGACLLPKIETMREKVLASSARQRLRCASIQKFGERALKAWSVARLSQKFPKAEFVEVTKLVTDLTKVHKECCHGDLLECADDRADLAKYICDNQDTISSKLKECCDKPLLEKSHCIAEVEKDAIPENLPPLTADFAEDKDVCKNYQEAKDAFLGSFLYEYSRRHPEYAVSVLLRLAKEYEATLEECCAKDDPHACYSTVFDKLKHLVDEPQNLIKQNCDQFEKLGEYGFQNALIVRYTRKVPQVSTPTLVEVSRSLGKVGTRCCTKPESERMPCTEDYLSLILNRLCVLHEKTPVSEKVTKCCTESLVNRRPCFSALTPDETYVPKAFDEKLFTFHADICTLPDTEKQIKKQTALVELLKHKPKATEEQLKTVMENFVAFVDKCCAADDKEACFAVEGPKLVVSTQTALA
Concanavalin-A (Canavalia ensiformis), sequence (P02866 whole entry, looked up): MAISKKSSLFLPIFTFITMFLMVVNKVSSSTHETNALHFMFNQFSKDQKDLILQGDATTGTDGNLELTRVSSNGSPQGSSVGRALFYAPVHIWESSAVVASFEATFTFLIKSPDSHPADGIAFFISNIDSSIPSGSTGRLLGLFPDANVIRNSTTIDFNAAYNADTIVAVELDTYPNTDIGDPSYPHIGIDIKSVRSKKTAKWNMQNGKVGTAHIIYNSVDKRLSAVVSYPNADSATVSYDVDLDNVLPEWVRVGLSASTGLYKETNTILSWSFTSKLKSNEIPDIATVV
Focal adhesion kinase 1 (Homo sapiens), sequence (Q05397 whole entry, looked up): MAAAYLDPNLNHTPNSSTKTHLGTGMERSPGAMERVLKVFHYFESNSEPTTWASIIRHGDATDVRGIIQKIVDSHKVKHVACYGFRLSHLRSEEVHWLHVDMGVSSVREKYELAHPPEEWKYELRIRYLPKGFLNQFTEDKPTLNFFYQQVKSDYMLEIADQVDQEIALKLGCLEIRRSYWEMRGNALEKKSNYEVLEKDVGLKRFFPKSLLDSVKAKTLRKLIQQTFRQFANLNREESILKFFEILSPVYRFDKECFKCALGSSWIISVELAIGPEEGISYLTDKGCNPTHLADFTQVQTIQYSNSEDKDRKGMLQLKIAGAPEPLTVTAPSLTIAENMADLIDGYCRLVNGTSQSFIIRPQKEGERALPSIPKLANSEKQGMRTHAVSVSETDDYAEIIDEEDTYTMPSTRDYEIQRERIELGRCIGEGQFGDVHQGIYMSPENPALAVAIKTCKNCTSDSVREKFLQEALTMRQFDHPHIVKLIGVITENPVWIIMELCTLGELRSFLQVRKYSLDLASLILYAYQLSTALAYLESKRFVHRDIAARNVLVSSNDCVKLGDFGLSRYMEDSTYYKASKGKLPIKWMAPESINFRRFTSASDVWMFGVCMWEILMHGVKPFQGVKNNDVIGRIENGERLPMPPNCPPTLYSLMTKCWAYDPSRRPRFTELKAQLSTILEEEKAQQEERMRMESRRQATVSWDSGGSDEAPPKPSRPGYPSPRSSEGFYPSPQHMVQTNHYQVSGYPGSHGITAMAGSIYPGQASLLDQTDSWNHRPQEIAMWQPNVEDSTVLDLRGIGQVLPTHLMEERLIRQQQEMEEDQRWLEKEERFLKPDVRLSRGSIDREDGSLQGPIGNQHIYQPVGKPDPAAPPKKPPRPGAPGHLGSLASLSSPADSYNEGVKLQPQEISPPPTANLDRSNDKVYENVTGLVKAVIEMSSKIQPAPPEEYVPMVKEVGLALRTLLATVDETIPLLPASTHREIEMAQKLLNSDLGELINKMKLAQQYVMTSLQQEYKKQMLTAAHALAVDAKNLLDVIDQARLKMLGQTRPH
Luciferin 4-monooxygenase (Photinus pyralis), sequence (P08659 whole entry, looked up): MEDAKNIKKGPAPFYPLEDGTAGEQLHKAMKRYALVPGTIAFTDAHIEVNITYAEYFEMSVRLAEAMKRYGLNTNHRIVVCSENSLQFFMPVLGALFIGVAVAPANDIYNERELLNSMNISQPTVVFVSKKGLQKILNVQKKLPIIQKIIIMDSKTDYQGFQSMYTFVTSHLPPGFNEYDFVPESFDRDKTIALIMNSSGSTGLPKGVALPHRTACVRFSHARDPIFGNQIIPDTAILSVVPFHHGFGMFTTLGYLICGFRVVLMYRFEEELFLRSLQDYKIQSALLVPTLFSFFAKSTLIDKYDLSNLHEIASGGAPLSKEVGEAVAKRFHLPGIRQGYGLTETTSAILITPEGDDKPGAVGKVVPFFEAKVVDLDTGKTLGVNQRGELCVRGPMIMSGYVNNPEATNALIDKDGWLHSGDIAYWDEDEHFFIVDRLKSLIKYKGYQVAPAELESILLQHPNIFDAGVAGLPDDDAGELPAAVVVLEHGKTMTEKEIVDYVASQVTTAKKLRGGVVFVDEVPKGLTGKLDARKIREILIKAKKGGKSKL

As to `CC1N(P(=O)(c2ccccc2)c2ccccc2)CC(O)(c2ccccc2)CC12CC2` (stereo not given), the composite z-score in assay [1] is 0.728 and 0.608; in assay [3], -0.136 and 0.15; in assay [4], 0.148 and 0.256; in [5], 0.596 and 0.631; in assay [6], 3.25 and 2.52; in assay [7] it was 0.934 and 0.881. The composite z-score was 0.723 and -0.577 in [8]; -0.665 and -0.801 in [9]; -0.358 and -0.0278 in assay [10]; 1.12 and 1.33 in assay [11]; 0.773 and 0.537 in assay [12]; 1.39 and 0.264 in assay [13]. The composite z-score in assay [14] was -0.817 and 0.653; in assay [15] it was -1.07 and -0.0739; in [16], -1.02 and -0.642; in assay [18], -1.48 and -1.47; in assay [19] it was -0.322 and 0.637. In addition, the composite Z-score in assay [2] was 0.311 (inactive) and 0.617 (inactive). In addition, the z-score was 0.158 and 0.776 in [17]; 2.42 (inactive) and 2.44 (inactive) in assay [20].
In the case of `C[C@H]1O[C@H]2C3=C(C(=O)[C@@H]4O[C@@H]4[C@@H]3O)[C@@H]1[C@@H]1[C@@H](C)OC=C3[C@@H](O)[C@H]4O[C@H]4C(=O)[C@]312`, the composite z-score in assay [1] was 0.664; in assay [3], -0.0947; in assay [4], -0.125; in assay [5], 0.26; in assay [6], -0.393; in assay [7], -0.494. Further, the composite z-score in [8] was -1.77; in assay [9], -0.0769; in [10], -1.83; in assay [11], -0.652; in [12], -0.539; in assay [13], -0.27. Further, the composite z-score in assay [14] was -0.727; in [15], -0.72; in assay [16] it was -0.0771; in assay [18], -0.235; in [19], 0.202. The composite Z-score in assay [2] is 0.19 (inactive). Moreover, the z-score was 0.344 in assay [17] and -1.61 (inactive) in [20].
`CN1CCC(c2ccc(CO)cc2)=CC1C1CC1` (stereo not given): the composite z-score in assay [1] was -1.02; in [3], 0.0357; in assay [4], -0.192; in assay [5], -0.0046; in [6], -0.106; in assay [7], -0.334. In addition, the composite z-score was -0.172 in assay [8]; 0.0276 in assay [9]; 0.28 in assay [10]; -0.192 in assay [11]; -0.855 in assay [12]; 0.363 in assay [13]. For the same molecule, the composite z-score was -0.0825 in assay [14]; 0.231 in assay [15]; 0.0573 in assay [16]; 0.85 in assay [18]; -0.0579 in assay [19]. Moreover, the composite Z-score in assay [2] was -0.557 (inactive). In addition, the z-score in assay [17] was 0.319; in assay [20], -0.866 (inactive).
Consider `CCCc1cc2c(n1Cc1ccco1)C(C)C1CN(C(=O)c3ccccc3)C(C)(C(=O)OC)C21` (stereo not given), for which the composite z-score is 0.953 in assay [1]; 0.247 in [3]; 0.374 in assay [4]; 0.744 in assay [5]; 0.747 in [6]; 0.859 in assay [7]. The composite z-score in assay [8] was found to be 0.878; in assay [9] it was 0.515; in assay [10], 0.851; in assay [11], 1.7; in assay [12], 0.806; in assay [13], 0.307. The composite z-score in assay [14] is 0.717; in [15] it was 1.13; in assay [16] it was -0.0321; in assay [18], 0.494; in assay [19] it was 1.29. The composite Z-score in assay [2] is 0.829 (inactive). The z-score is -0.0794 in assay [17] and -7.6 (inactive) in assay [20].
As for `CN1CCC(c2ccc(CO)cc2)=CC1c1cccs1` (stereo not given), the composite z-score in assay [1] was -0.105; in assay [3], 0.956; in assay [4], -0.14; in [5], 0.737; in assay [6] it was -0.563; in assay [7], 0.179. The composite z-score was -1.28 in assay [8]; 1.35 in assay [9]; 0.199 in [10]; 0.399 in assay [11]; -0.668 in assay [12]; 0.903 in assay [13]. In addition, the composite z-score in assay [14] is -0.28; in assay [15], 0.699; in [16] it was 0.0576; in [18], 1.35; in [19] it was 0.244. Besides, the composite Z-score in assay [2] is 0.204 (inactive). In addition, the results for the z-score in [17] and in assay [20] were 0.389 and -1.16 (inactive), respectively.
Turning to `COC(=O)C1(C)C=C2C(=C(C)C(=O)C2C)CN1` (stereo not given), the composite z-score in assay [1] was 0.395; in [3], -0.219; in assay [4] it was 0.0145; in assay [5], 0.917; in assay [6], 2.82; in assay [7] it was 1.46. In addition, the composite z-score in [8] was -0.326; in assay [9], -0.471; in assay [10], -2.16; in assay [11] it was 0.207; in [12] it was 0.111; in assay [13] it was 0.885. Besides, the composite z-score in assay [14] is -1.52; in [15], -0.0995; in [16], -0.755; in assay [18], -0.868; in assay [19] it was -0.0605. Further, the composite Z-score in [2] was 0.727 (inactive). Further, the z-score in assay [17] was -1.82; in assay [20], 2.34 (inactive).
As to `CN1CCc2nc(CO)c(CO)cc2C1`, the composite z-score in [1] is 0.372; in assay [3], 0.133; in [4], -0.115; in assay [5], 0.2; in assay [6], 0.121; in [7], -0.13. For the same molecule, the composite z-score in [8] is 0.132; in assay [9], 0.476; in [10], -0.446; in assay [11] it was 1.08; in assay [12], 0.635; in assay [13] it was 0.11. The composite z-score was 0.291 in assay [14]; 0.398 in assay [15]; 0.576 in [16]; 0.263 in assay [18]; -0.0298 in [19]. In [2], the composite Z-score is 0.396 (inactive). Besides, the z-score in [17] is 1.02; in assay [20] it was -0.529 (inactive).
Turning to `COC(=O)[C@H]1[C@@H](O)[C@@]2(O)c3c(OC)cc(OC)cc3O[C@@]2(c2ccc(OC)cc2)[C@@H]1c1ccccc1`, the composite z-score is 0.0007 in assay [1]; -0.101 in assay [3]; -0.0439 in [4]; -0.0268 in [5]; 0.309 in [6]; 0.413 in [7]. Moreover, the composite z-score in assay [8] was found to be 0.34; in assay [9], 0.671; in [10], 0.37; in [11], 0.287; in assay [12], 0.741; in [13] it was 0.153. For the same molecule, the composite z-score worked out at 0.323 in assay [14]; 0.53 in assay [15]; 0.4 in [16]; 0.614 in assay [18]; 0.0623 in assay [19]. For the same molecule, the composite Z-score in assay [2] is -0.619 (inactive). Also, the z-score in assay [17] is 0.862; in [20], -1.13 (inactive).
